According to PubChem BioAssay:
Active and inactive are the calls of the source.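 The calls were made as follows: active = compounds killing one labelled cell type while sparing the other, by normalised counts and ratio limits, not self-fluorescent; inactive = the rest.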

Experiment: differential killing of epithelial or mesenchymal cells, primary screen, imaging, PC-3E GFP, TEM4-18 mCherry, co-culture (AID 1345086);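 also: cells exposed to compound for 72 h before imaging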;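 as to red/green cell ratio (normalised): normalised mesenchymal count divided by normalised epithelial count so high means epithelial killing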
Conditions: imaging cell counts, at 1 µM; for red/green cell ratio (normalised): actives lie on both sides, counts scaled to control wells, 1 = unselective
[1] = measured here: epithelial PC-3E GFP cell survival
[2] = measured here: mesenchymal TEM4-18 mCherry cell survival

| Compound | red/green cell ratio (normalised) | normalised cell number [1] | normalised cell number [2] |
| --- | --- | --- | --- |
| CC(=O)OCC1O[C@H](Sc2ccc(C)cc2)[C@@H]2[C@@H](OC(=O)N2Cc2ccccc2)C1OC(C)=O (some centres not stated) | 0.83 (inactive) | 1.3 | 1.08 |
| COc1c(O)cc2c(c1O)C(=O)O[C@@H](C)[C@@H]2O | 1 (inactive) | 1.01 | 1.02 |
| CC(C)=CCC/C(C)=C\CC1=C(C)C(=O)c2ccccc2C1=O | 0.98 (inactive) | 1.11 | 1.09 |
| CC(C)[C@H]1COC(=S)N1C(C)CC(=O)N1CCOC1=O (some centres not stated) | 1.02 (inactive) | 1.09 | 1.11 |
| CC(CCOc1ccc(C(=O)O)cc1)C(=O)O (configuration not stated) | 1.1 (inactive) | 1.03 | 1.14 |
| Cc1ccc(S[C@H]2OC(COS(=O)(=O)c3ccc(C)cc3)C(O)[C@@H]3OC(=O)N[C@H]23)cc1 (some centres not stated) | 0.86 (inactive) | 1.19 | 1.02 |
| C[C@H](O)[C@@H]1N[C@H]2N(C1=O)c1ccccc1C21CC2C(=O)NC1c1nc3ccccc3c(=O)n12 (some centres not stated) | 1.08 (inactive) | 0.88 | 0.95 |
| NCC1O[C@@H](OC2C(N)C[C@@H](N)C(O)[C@H]2OC2OC(CO)C(OC3OC(CN)[C@@H](O)C(O)[C@H]3N)C2O)C(N)[C@@H](O)C1O (some centres not stated) | 1.11 (inactive) | 0.9 | 0.99 |
| CC(C)c1c(O)ccc2c1CCC1C(C)(C)CCC[C@]21C (some centres not stated) | 0.99 (inactive) | 1.08 | 1.07 |
